Records with an inconclusive call do not appear. Active and inactive are the calls of the source. Calls come from the whole dose curve.
Target: Atrial natriuretic peptide receptor 1 (Homo sapiens) (UniProt P16066)
Experiment: Natriuretic polypeptide receptor (hNpr1) antagonism - Pilot CMLD screen (AID 1347052);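 note: HEK293 cells with hNpr1 stimulated by hNppA peptide at 0.1 nM; cGMP level read as GloSensor luciferase luminescence after agonist stimulation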
Conditions: HEK293 hNpr1 GloSensor cGMP luminescence, ANP-stimulated; series mostly up to 9.22 µM

Atrial natriuretic peptide receptor 1 (Homo sapiens), sequence (P16066 whole entry, looked up): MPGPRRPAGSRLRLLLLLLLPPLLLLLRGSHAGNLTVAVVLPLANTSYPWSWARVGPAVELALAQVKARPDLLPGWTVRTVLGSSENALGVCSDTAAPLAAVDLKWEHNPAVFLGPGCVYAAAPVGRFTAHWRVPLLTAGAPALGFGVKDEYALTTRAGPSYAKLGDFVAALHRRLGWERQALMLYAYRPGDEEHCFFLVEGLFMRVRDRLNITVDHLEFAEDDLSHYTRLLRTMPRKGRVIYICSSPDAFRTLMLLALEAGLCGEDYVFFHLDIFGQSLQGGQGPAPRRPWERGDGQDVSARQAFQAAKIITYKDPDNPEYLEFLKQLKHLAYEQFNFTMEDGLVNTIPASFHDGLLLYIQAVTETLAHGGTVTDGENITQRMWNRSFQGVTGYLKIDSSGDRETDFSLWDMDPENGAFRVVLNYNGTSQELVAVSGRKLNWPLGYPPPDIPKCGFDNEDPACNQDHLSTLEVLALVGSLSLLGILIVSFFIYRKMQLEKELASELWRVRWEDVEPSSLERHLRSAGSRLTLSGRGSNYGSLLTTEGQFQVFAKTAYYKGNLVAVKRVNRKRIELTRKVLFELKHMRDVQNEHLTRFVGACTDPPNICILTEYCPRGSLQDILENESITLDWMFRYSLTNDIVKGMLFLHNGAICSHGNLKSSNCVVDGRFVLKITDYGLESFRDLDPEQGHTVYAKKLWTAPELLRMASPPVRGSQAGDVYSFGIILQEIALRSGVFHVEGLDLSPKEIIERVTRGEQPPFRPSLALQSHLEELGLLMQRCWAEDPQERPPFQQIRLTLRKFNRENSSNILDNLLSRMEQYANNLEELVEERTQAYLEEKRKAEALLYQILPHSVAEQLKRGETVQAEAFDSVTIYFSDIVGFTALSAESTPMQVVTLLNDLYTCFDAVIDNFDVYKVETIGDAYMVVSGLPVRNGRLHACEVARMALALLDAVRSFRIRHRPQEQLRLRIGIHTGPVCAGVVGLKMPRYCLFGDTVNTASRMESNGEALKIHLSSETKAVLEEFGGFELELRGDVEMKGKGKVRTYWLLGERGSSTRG

Potency, inactive:
COC(=O)C1=C(C(=O)OC)[C@@H]2N(C)c3ccc(OC)cc3[C@@]23C[C@@H](C(=O)OC)N(C(=O)N2CCNC2=O)C3=N1
CC1=CC[C@@H](C)O[C@@]2(C1)C(=O)N(Cc1ccc(F)cc1)c1ccccc12
COc1ccc([C@]23Cc4ccccc4[C@H](O2)c2c(cc(-c4ccccc4)oc2=O)O3)cc1

— PubChem BioAssay (NCATS)
